Assay outcomes deposited in PubChem by National Center for Advancing Translational Sciences (NCATS).
Shiga toxin inh = Shiga toxin inhibition | Vero cells, Shiga toxin protein synthesis inhibition reporter | inhibition, % at 38.7 µM | 290,000 compounds, 9.2% hits | AID 2315; in the data active = inhibition mostly above about 28%, no sharp cut-off; inactive = mostly below about 43%; also: 0% is about no effect
Lassa entry inh = Lassa virus entry inhibition. Lassa virus pseudotype entry inhibition, cell reporter. Potency, µM (titrated, usually from 37.9 µM), for the others: at the top dose activity change, negative = inhibition, usual class: inhibitors. 300,000 compounds, 1.2% hits; calls by dose curve; tested in HEK293 cells; also: potency is read from the fitted curve at half-maximal effect; % is scaled to controls: 0 for no effect and ±100 for the full control effect; nearly all actives have a fitted effect of over 50% in size
MARV entry inh = inhibitors of Marburg virus binding or cell entry; Marburg virus pseudotyped entry inhibition, cell reporter; 300,000 compounds, 1.8% hits; Potency, µM (highest dose often 37.8 µM), for the others: top-dose activity change, negative = inhibition, hits mostly inhibitors; calls by dose curve; tested in HEK293 cells; also: potency is read from the fitted curve at half-maximal effect; % is scaled to controls: 0 for no effect and ±100 for the full control effect
VACV mCherry inh = vaccinia inhibition (mCherry reporter) | Vaccinia virus mCherry reporter infection, fluorescence | Potency, µM (titrated, usually from 36.5 µM), for inactives: at the top dose activity change, negative = inhibition, most hits filed as inhibitors | 310,000 compounds, 0.63% hits; calls by dose curve; tested in A549 cells; also: potency is read from the fitted curve at half-maximal effect; % is scaled to controls: 0 for no effect and ±100 for the full control effect; nearly all actives have a fitted effect of over 35% in size
CHX counter = counter-screen for Shiga toxin inhibitors: cycloheximide protein synthesis inhibition; 300,000 compounds, 12% hits; cell reporter, cycloheximide protein synthesis inhibition counterscreen; max response, %; AID 2314; in the data active = max response mostly above about 13%, no sharp cut-off; inactive = mostly below about 14%; also: read at 38.3 µM for the half of the compounds with a filed dose; 0% is about no effect
VACV Venus inh = vaccinia inhibition (Venus reporter); Vaccinia virus Venus reporter expression, fluorescence; Potency, µM (doses to about 36.5 µM), for the others: at the highest dose activity change, negative = inhibition, hits mostly inhibitors; 330,000 compounds, 0.46% hits; AID 720580; calls by dose curve; tested in A549 cells; also: potency is read from the fitted curve at half-maximal effect; % is scaled to controls: 0 for no effect and ±100 for the full control effect; nearly all actives have a fitted effect of over 30% in size
* hit, by the source's call; i = inactive; ? = inconclusive; nt = not tested or not shown; [ ] = remark or other dose. The sample as a whole holds a higher share of hits than the screen did.

SMILES	Shiga toxin inh	Lassa entry inh	MARV entry inh	VACV mCherry inh	CHX counter	VACV Venus inh
CCOC(=O)N/N=C(\C)c1ccc(C)c([N+](=O)[O-])c1	55.7	21.5%	?	-13.1%	15.7*	-10.2%
COc1ccc(C(=O)NCCCOC(C)C)cc1OC1CCN(C(C)=O)CC1	96.4*	2.0%	?	i	35.5*	-6.8%
COc1ccc(C(=O)NCC(=O)N/N=C(\C)Cc2ccccc2)cc1	-5.1	nt	nt	nt	1.1	nt
Cc1ccc(N(C)C(=O)c2cnc(N3CCOCC3)c3ccccc23)cc1C	nt	?	nt	-4.9%	nt	-6.6%
C=CCSc1nsc(NC(=O)Nc2ccc(F)cc2)n1	101.3*	?	?	-25.1%	43.2*	?
CSc1nc(SCC(=O)NC(c2ccccc2)c2ccccc2)c2c3c(sc2n1)CN(C)CC3	12.1	?	9.2µM*	nt	-3.9	nt
O=C(CCC1CCCN(C(=O)c2ccc3c(c2)OCCO3)C1)NCc1ccccc1F (stereo not drawn)	77.1*	-0.4%[46.1 µM]	?	i	48.4*	-8.5%
Cc1ccnc(NC(c2cccnc2)c2ccc3cccnc3c2O)c1 (stereo not drawn)	-10.8	?	8.91µM*	?	-2.0	?
COc1cc(CC(=O)N2CCc3ccccc32)cc(OC)c1OC	-14.0	-33.5%	-10.1%	?	1.6	-27.8%
O=C(Nc1ccc2c(c1)OCCO2)c1ccc(Br)o1	90.6*	?	?	-14.3%	41.9*	0.5%
Cc1cc(C(=O)NC2CCCN(Cc3ccc(Cl)cc3)C2)n(C)n1 (stereo not drawn)	-7.8	nt	nt	nt	-3.7	nt
Cc1nc2ccccn2c(=O)c1NC(=O)c1ccc(C(F)(F)F)cc1	nt	16.9%[46.1 µM]	nt	-18.7%	nt	-9.8%
Cc1cc(C)nc(Nc2nc3ccccc3o2)n1	45.3*	-20.0%	-0.6%[46.1 µM]	-18.1%[7.34 µM]	27.4*	-10.7%[7.34 µM]
O=C(CCN1C(=O)S/C(=C\c2ccccc2)C1=O)N1CCOCC1	nt	8.4%	4.8%	-14.4%	nt	-8.0%
Nc1cc(Cl)c2nonc2c1[N+](=O)[O-]	21.8	?	?	10µM*	-3.3	10µM*
Nc1nc(CSc2ccccn2)nc(Nc2ccccc2)n1	69.6*	?	?	nt	33.0*	nt
Cc1ccc2c(c1)nc1c3ccccc3nc(-c3ccccc3N)n21	nt	nt	nt	-15.1%	nt	-17.6%
CCn1c(CNC(=O)c2ccccc2F)cc2cc(C)ccc21	13.5	6.2%	14.1%	-15.0%	14.5*	1.7%
CCOc1ccc(N(CC(=O)NCc2ccccc2OC)S(C)(=O)=O)cc1	91.7*	?	28.2%	nt	42.6*	nt
N#Cc1cccnc1Nc1ccc(Cl)cc1	7.8	1.2%	26.4%[46.1 µM]	i	10.3	-3.8%
CCCCn1cnc2cc(NCc3ccc(OCC)cc3)ccc21	nt	?	-19.0%[46.1 µM]	-22.4%	nt	-13.9%
CC(=O)c1ccc(N2CCN(CC(=O)N(CC(C)C)c3c(N)n(CC(C)C)c(=O)[nH]c3=O)CC2)cc1	-8.8	?	-0.1%	-14.5%	12.5*	3.4%
CCc1c(C)sc(NC(=O)C2CCCO2)c1C#N (stereo not drawn)	18.8	27.8%	2.3%	nt	16.8*	nt
Cc1ccsc1-c1nc(CN2CCN(C)C(=O)[C@@H]2C)c(C)o1	30.4	6.0%[46.1 µM]	-15.4%[46.1 µM]	-4.0%	2.1	-15.0%
O=C1NC(=O)N(c2ccccc2)C(=O)/C1=C/c1coc2ccc(O)cc2c1=O	28.2*	nt	nt	nt	23.6*	nt
SMILES	Shiga toxin inh	Lassa entry inh	MARV entry inh	VACV mCherry inh	CHX counter	VACV Venus inh
CC(NS(=O)(=O)c1ccc(OCC(=O)NCc2ccncc2)cc1)c1ccccc1 (stereo not drawn)	-11.2	nt	4.47µM*	3.2%	9.2	-5.9%
C/C(Cn1nc([N+](=O)[O-])cc1C)=N\NC(=O)COc1ccc(Cl)cc1Cl	-3.3	8.4%	-20.4%	-11.3%	-1.9	-11.2%
Cc1ccc(Cl)cc1NS(=O)(=O)Cc1ccccc1	-9.8	-2.9%	?	i	-3.1	-18.6%
CCC(=O)c1ccc(OCCSc2ncccn2)cc1	87.7*	?	-25.8%	-20.8%	53.4*	-15.2%
Cc1cccc(C)c1NC(=O)c1sccc1SCc1cccc(C(F)(F)F)c1	-3.4	4.8%	?	nt	1.8	nt
O=C(Nc1ccccc1)C1CCCCC1	5.3	10.3%	-5.9%	nt	6.5	nt
O=C(Nc1ccc2oc(-c3cc(Br)ccc3Cl)nc2c1)c1cc2ccccc2o1	nt	6.5%[46.1 µM]	?	-13.8%[7.34 µM]	nt	-9.7%[7.34 µM]
CCOC(=O)c1[nH]c(C)c(C(=O)OCC(=O)N2CCc3ccccc32)c1C	24.5	-22.1%	?	nt	1.1	nt
Cc1ccc(OCC(=O)Nc2ccc(OCc3cc(=O)n4cccc(C)c4n3)cc2)cc1C	nt	4.9%[46.1 µM]	nt	-26.9%	nt	?
COc1ccc(NS(=O)(=O)c2cc(NC(=O)c3ccc(Cl)cc3)ccc2N2CCOCC2)cc1	nt	?	1.12µM*	?	nt	0.0%
Cc1cc(C)cc(N2CCn3c2nc2c3c(=O)n(C/C=C/c3ccccc3)c(=O)n2C)c1	nt	7.3%[46.1 µM]	nt	-12.8%	nt	-4.2%
CC(=O)NC(Cc1cccc(C)c1)C(=O)NC1CCN(C(=O)NCc2ccccc2)CC1 (stereo not drawn)	16.2	1.1%	9.4%[46.1 µM]	i	-6.1	-0.8%
CCC1(C2CCN(C(=O)c3ccccc3C)CC2)NC(=O)N(CCc2scnc2C)C1=O (stereo not drawn)	nt	nt	nt	-10.2%	nt	-5.0%
Cc1ccc(Cl)cc1NC(=O)c1oc2ccc(S(=O)(=O)N(C)C3CCCCC3)cc2c1C	nt	25.4%[46.1 µM]	nt	-15.8%	nt	-16.4%
